The list is not random: actives were taken first. Their share in the collection is about 19%.
HT1080-NT tox = qHTS for induction of synthetic lethality in tumor cells producing 2HG: qHTS for the HT-1080-NT fibrosarcoma cell line; hit rate 1.6% among 360,000; AID 686970, 2013; Potency, µM (highest dose often 46.1 µM), for the others: top-dose activity, negative = less viability, usual class: cytotoxic; HT-1080-NT fibrosarcoma viability, CellTiter-Glo ATP luminescence, 48 h;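 also: NT is the 2HG producing partner of a matched IDH1 knockdown line; potency is read from the fitted curve at half-maximal effect; 0% = DMSO-treated cells and -100% = media-only wells without cells; nearly all actives have a fitted effect of over 55% in size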
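Toxicity toward the 2HG-producing NT line was scored as %Activity, normalised to DMSO and no-cell wells, from CellTiter-Glo luminescence after 48 hours' treatment.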
uPA generation = qHTS for Inhibitors of Cell Surface uPA Generation. cell surface uPA generation assay, qHTS. Potency, µM (top dose mostly 38.3 µM), for the others: at the top dose activity change, negative = inhibition, actives largely listed as inhibitors. hit rate 0.31% among 330,000. AID 540303, 2011; active = well fitted inhibition curve with a large enough effect; inconclusive = small, poorly fitted or top-dose-only effect; inactive = no such curve, though single readings can be large or run the other way; tested in mouse RAW 264.7 cells; also: potency is read from the fitted curve at half-maximal effect; nearly all actives have a fitted effect of over 55% in size
DT40 TDP1 CPT = qHTS for Inhibitors of human tyrosyl-DNA phosphodiesterase 1 (TDP1): qHTS in cells in presence of CPT. hit rate 12% among 420,000. Potency, µM (series often up to 46.2 µM), inactives show at the top dose activity change, negative = growth inhibition, most hits filed as inhibitors. chicken DT40 Tdp1-/-;hTDP1 cells + 20 nM CPT, ATP luminescence, 48 h; also: potency is read from the fitted curve at half-maximal effect; nearly all actives have a fitted effect of over 55% in size
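Chicken DT40 Tdp1-/- cells stably complemented with human TDP1 were seeded at 400 cells/well in medium containing 20 nM camptothecin, exposed to pin-transferred compounds, and grown at 37 °C for at least 48 hr. Viability was read as ATP luminescence.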
TDP1 cell noCPT = qHTS for Inhibitors of human tyrosyl-DNA phosphodiesterase 1 (TDP1): qHTS in cells in absence of CPT | hit rate 15% among 420,000 | DT40 Tdp1-/- hTDP1 cells, no CPT, ATP luminescence, 48 h | Potency, µM (top dose mostly 46.2 µM), without a hit: at the highest dose activity change, negative = growth inhibition, most hits filed as inhibitors | AID 686978, 2013; also: potency is read from the fitted curve at half-maximal effect; nearly all actives have a fitted effect of over 55% in size
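Compound effects on proliferation are scored in DT40 Tdp1-/-;hTDP1 cells in the absence of CPT. ATP levels (CellTiter-Glo luminescence) are recorded after a ≥48 hr, 37 °C incubation.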
IL-1B inflam inh = qHTS for Inhibitors of Inflammasome Signaling: IL-1-beta AlphaLISA Primary Screen; THP-1 LPS/ATP IL-1B secretion, AlphaLISA, 16 h; stronger effect = lower value; hit rate 4.7% among 360,000; activity change, % at 57.5 µM; in the data active = activity change below about -50%; inconclusive = mostly about -30% to -49%
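Secreted IL-1B measured by AlphaLISA bead assay after 16 h compound exposure of THP-1 cells; compounds (final up to 57.5 uM) added 1 h before LPS (250 ng/mL) and ATP (1.25 mM) stimulation; lower signal means less secretion.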
HT1080 IDH1KD tx = qHTS for induction of synthetic lethality in tumor cells producing 2HG: qHTS for the HT-1080-IDH1KD cell line; hit rate 2% among 360,000; HT-1080 IDH1 knockdown viability, ATP luminescence, 48 h; Potency, µM (titrated, usually from 46.1 µM), for the others: at the highest dose activity, negative = toxicity, most hits filed as cytotoxic; AID 686971, 2013;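 also: potency is read from the fitted curve at half-maximal effect; 0% = DMSO wells and -100% = cell-free medium wells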
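Cytotoxicity counter-line: IDH1KD HT-1080, 48 h, CellTiter-Glo. Curves classed by r2, magnitude and activity.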
The depositor's hits bear a star. Unless noted, calls follow the shape of the dose curve; as a rule, active = well fitted curve in the direction sought with a large enough effect; inconclusive = small, poorly fitted or top-dose-only effect, or another doubt; inactive = no such curve, though single readings can be large; an effect the other way counts as inactive or inconclusive. Unless noted, % is scaled to controls: 0 for no effect and ±100 for the full control effect.

Results for Cn1nc(C(F)(F)F)c2cc(NC(=O)OCc3ccc(F)cc3)sc21 ?
HT1080-NT tox: -24%; uPA generation: 6%; DT40 TDP1 CPT: -16%; TDP1 cell noCPT: -12%; IL-1B inflam inh: -87*; HT1080 IDH1KD tx: inconclusive

How did COc1ccc2cc(C#N)c(N3CCN(Cc4nnnn4CCC(C)C)CC3)nc2c1 do in these assays?
HT1080-NT tox: 6%; uPA generation: 2%; DT40 TDP1 CPT: 21µM*; TDP1 cell noCPT: 18µM*; IL-1B inflam inh: inconclusive; HT1080 IDH1KD tx: -10%

Results for Cc1nn(C)c(C(=O)N/N=C/c2cc3c(cc2Br)OCO3)c1Br ?
HT1080-NT tox: -1%; uPA generation: -1%; DT40 TDP1 CPT: inconclusive; TDP1 cell noCPT: 18µM*; IL-1B inflam inh: 0; HT1080 IDH1KD tx: -11%

Results for O=C1C=C(Nc2ccccc2O)c2ccccc2C1=O ?
HT1080-NT tox: inconclusive; uPA generation: -13%; DT40 TDP1 CPT: 3.7µM*; TDP1 cell noCPT: 3.3µM*; IL-1B inflam inh: -90*; HT1080 IDH1KD tx: inconclusive

How did Cc1cccc2cc(C#N)c(NCCNC(=O)COc3ccccc3)nc12 do in these assays?
HT1080-NT tox: -3%; uPA generation: 2%; DT40 TDP1 CPT: inconclusive; TDP1 cell noCPT: inconclusive; IL-1B inflam inh: -4; HT1080 IDH1KD tx: -4%

Results for O=C(Nc1ccc(Cl)cc1)c1cccs1 ?
HT1080-NT tox: 6%; uPA generation: -1%; DT40 TDP1 CPT: -23%; TDP1 cell noCPT: -20%; IL-1B inflam inh: -5; HT1080 IDH1KD tx: -4%

How did O=C(/C=C\Nc1ccccc1Br)c1ccc2c(c1)OCO2 do in these assays?
HT1080-NT tox: inconclusive; uPA generation: -21%; DT40 TDP1 CPT: -26%; TDP1 cell noCPT: inconclusive; IL-1B inflam inh: -14; HT1080 IDH1KD tx: inconclusive

What do the screens show for `Cc1cccc(CNC(=O)c2ccc(-c3nc(CS(=O)(=O)c4ccccc4)c(C)o3)cc2)c1`?
DT40 TDP1 CPT: -28%; TDP1 cell noCPT: inconclusive

Results for O=C(NC1CCCC1)c1ccc(CS(=O)(=O)c2ccc(Br)cc2)o1 ?
HT1080-NT tox: -2%; uPA generation: 7%; DT40 TDP1 CPT: -25%; TDP1 cell noCPT: -29%; IL-1B inflam inh: 2; HT1080 IDH1KD tx: -2%

How did NC(c1csc(Nc2ccc(C(=O)c3ccccc3)cc2)n1)C1CCCCC1 (configuration not stated) do in these assays?
HT1080-NT tox: inconclusive; DT40 TDP1 CPT: inconclusive; TDP1 cell noCPT: inconclusive; IL-1B inflam inh: inconclusive; HT1080 IDH1KD tx: 15µM*

What do the screens show for `Cc1ccc(NC(=O)C2(C)CCN2Cc2cccc3c2OCO3)cc1O` (configuration not stated)?
HT1080-NT tox: inconclusive; DT40 TDP1 CPT: 16µM*; TDP1 cell noCPT: inconclusive; IL-1B inflam inh: 0; HT1080 IDH1KD tx: inconclusive

What do the screens show for `CCCCc1ccc(N/C(N)=N/c2nc(C)cc(C)n2)cc1`?
HT1080-NT tox: 33µM*; uPA generation: -15%; DT40 TDP1 CPT: inconclusive; TDP1 cell noCPT: 5.2µM*; HT1080 IDH1KD tx: 21µM*

How did O=C1C2C3C=CC(C3)C2C(=O)N1/N=C/c1cn(Cc2ccc(F)cc2)c2ccccc12 (configuration not stated) do in these assays?
HT1080-NT tox: -20%; uPA generation: 16%; DT40 TDP1 CPT: -3%; TDP1 cell noCPT: -19%; IL-1B inflam inh: -7; HT1080 IDH1KD tx: inconclusive
